SENP6 block – SENP6 protease inhibitors, primary screen, biochemical, luminescence, uHTS. Sentrin-specific protease 6 (Homo sapiens), Q9GZR1. Recombinant SENP6 catalytic domain, aminoluciferin luminescence. inhibition, % at 10 µM. actives 1.8% (n = 330,000);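 active = inhibition above about 50% at the single tested dose, limit read from the data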;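 note: plate controls were DMSO wells with enzyme for no effect and DMSO wells lacking enzyme for full effect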
Target sequence (Q9GZR1 628-1112 limits assumed): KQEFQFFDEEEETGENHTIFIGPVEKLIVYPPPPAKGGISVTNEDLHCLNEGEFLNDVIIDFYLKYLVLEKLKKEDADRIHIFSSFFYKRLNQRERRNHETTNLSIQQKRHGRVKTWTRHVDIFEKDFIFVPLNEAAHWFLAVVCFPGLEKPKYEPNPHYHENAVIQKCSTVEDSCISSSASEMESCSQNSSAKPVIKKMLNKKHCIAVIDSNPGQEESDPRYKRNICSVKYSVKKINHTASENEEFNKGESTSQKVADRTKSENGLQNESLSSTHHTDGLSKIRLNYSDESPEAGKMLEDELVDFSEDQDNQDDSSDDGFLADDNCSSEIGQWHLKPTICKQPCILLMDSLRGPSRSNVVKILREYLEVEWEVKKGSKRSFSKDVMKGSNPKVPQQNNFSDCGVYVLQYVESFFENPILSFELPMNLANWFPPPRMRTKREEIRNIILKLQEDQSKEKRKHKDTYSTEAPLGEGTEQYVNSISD
PPC-1+TRAIL kill – compounds killing PPC-1 cancer cells with TRAIL present, primary screen, TRAIL potentiator project, ATPLite luminescence, uHTS | PPC-1 cells + TRAIL, ATPLite viability luminescence | cell killing (% activity), % at 4 µM or 5 µM | actives 0.41% (n = 220,000) | AID 1443, 2008;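 active = cell killing above 50% in the first pass at 4 µM, then a duplicate retest at 5 µM averaging 50% or more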;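 note: plate controls were cells with TRAIL plus DMSO for no effect and medium-only wells lacking cells for full effect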
SENP7 block – SENP7 protease inhibitors, primary screen, biochemical, luminescence, uHTS; Sentrin-specific protease 7 (Homo sapiens), Q9BQF6; recombinant SENP7, Z-RLRGG-aminoluciferin luminescence, 40 min; inhibition, % at 5 µM; actives 1.5% (n = 330,000); AID 434973, 2010;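 active = inhibition above about 50% at the single test dose, limit read from the data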;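 note: plate controls were DMSO with enzyme for no effect and no enzyme buffer wells for full effect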
SENP8 block-1 – human SENP8 protease inhibitors, primary screen, biochemical, fluorescence, Nedd8 protein substrate, uHTS. Sentrin-specific protease 8 (Homo sapiens), Q96LD8. recombinant SENP8. inhibition, % at 20 µM. actives 0.64% (n = 360,000). AID 602440, 2012; in the data active = inhibition mostly above about 40%, no sharp cut-off; inactive = mostly below about 27%
TRAIL sens C8 – viability loss with TRAIL in NB7+C8 cells, primary screen, TRAIL sensitizer project, cell-based, ATPlite luminescence; inhibition (viability loss, TRAIL sensitization), % at 10 µM; actives 1% (n = 360,000);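 active = compounds causing at least 50% loss of cell viability in the single-dose screen, relative to plate controls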
SENP8 block-2 – SENP8 protease inhibitors, primary screen, biochemical, luminescence | actives 1.2% (n = 330,000) | AID 2540, 2010 | Sentrin-specific protease 8 (Homo sapiens), Q96LD8 | inhibition, % at 10 µM | purified SENP8, Z-RLRGG-aminoluciferin cleavage; in the data active = inhibition above about 50%
SENP8 confirm – SENP8 protease inhibitors, retest, confirmation, biochemical, luminescence, single concentration; AID 488912, 2010; actives 40% (n = 6,200); shares compounds with SENP7 block; inhibition, % at 12.5 µM; Recombinant SENP8, Z-RLRGG-aminoluciferin luminescence, 60 min;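 active = mean inhibition across replicates above about 50%, limit read from the data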
SENP6 conf – SENP6 protease inhibitors, confirmation, biochemical, luminescence, single concentration | shares compounds with SENP7 block | inhibition, % at 12.5 µM | actives 58% (n = 6,200) | recombinant SENP6, Z-RLRGG-aminoluciferin luminescence
SENP7 confirm – SENP7 protease inhibitors, retest, confirmation, biochemical, luminescence, single concentration; actives 69% (n = 6,200); AID 488917, 2010; inhibition, % at 12.5 µM; recombinant SENP7, Z-RLRGG-aminoluciferin luminescence, 40 min; shares compounds with SENP7 block
Casp3 SENP sel – caspase-3 protease inhibitors, confirmation, selectivity assay for SENP inhibitor project, biochemical, single concentration | shares compounds with SENP7 block | purified caspase-3, Z-DEVD-aminoluciferin luminescence, 60 min | inhibition, % at 12.5 µM | actives 60% (n = 6,200) | AID 488918, 2010;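 active = mean inhibition above about 50%, limit read from the data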;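 note: plate controls were enzyme with DMSO for no effect and wells without caspase-3 for full effect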
SENP luc ctr – interferes with luciferase luminescence in SENP counter-screen. actives 39% (n = 6,200). inhibition, % at 12.5 µM. shares compounds with SENP7 block. Pre-incubated SENP8/Z-RLRGG-aminoluciferin, luciferase luminescence interference;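 active = mean inhibition above about 50% when retested at one dose, limit read from the data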;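 note: plate controls were DMSO wells with completed reaction for no effect and substrate without enzyme for full effect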
* = called active by the depositor; nt = no result given. This is a sample that favours compounds with a hit; in the whole collection about 3% have one here.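 Rule for the calls, unless noted: active = mean inhibition above about 50% in the one-dose retest (limit read from the data); inactive = the rest.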

SMILES	SENP6 block	PPC-1+TRAIL kill	SENP7 block	SENP8 block-1	TRAIL sens C8	SENP8 block-2	SENP8 confirm	SENP6 conf	SENP7 confirm	Casp3 SENP sel	SENP luc ctr
CCC(C)c1ccc(NC(=O)c2ccco2)cc1 (centres undefined)	85*	nt	74*	8	73*	70*	79*	78*	94*	71*	67*
Cc1ccc(Cl)c(N/C=C/C(=O)c2ccccc2)c1	77*	nt	71*	-33	25	49	46	60*	79*	50*	29
NC(=O)c1ccc(NC(=O)COC(=O)CC(NC(=O)c2ccccc2Cl)c2ccccc2)cc1 (centres undefined)	14	-11	4	-4	9	-1	nt	nt	nt	nt	nt
C=CCN1C=C2C(=O)C(C)(OC(=O)c3cccs3)C(=O)C=C2C=C1CCCC(=O)OC (centres undefined)	5	5	5	20	-14	-1	nt	nt	nt	nt	nt
CC(=O)c1cnc(Nc2cccc(Cl)c2Cl)s1	53*	-4	48	-270	-3	41	62*	58*	86*	61*	5
CC1CCc2nc(NC(=O)C3COc4ccccc4O3)sc2C1 (centres undefined)	75*	5	43	1	18	45	72*	72*	91*	59*	28
CCOC(=O)c1c(N)sc(C(N)=O)c1C	-1	-12	-4	10	-14	-4	nt	nt	nt	nt	nt
COc1ccc(NC(=O)/C(=C\c2ccccc2)NC(=O)c2ccco2)cc1	5	nt	4	15	-2	2	nt	nt	nt	nt	nt
O=C(Cc1cccs1)NNC(=S)NCc1ccco1	4	3	5	8	-3	3	nt	nt	nt	nt	nt
Cc1cccc(C(=O)OCC(=O)N(C)c2ccccc2)c1C	-19	nt	0	6	6	6	nt	nt	nt	nt	nt
O=[N+]([O-])c1ccccc1N/N=C/c1cccc(O)c1O	92*	15	98*	55*	24	88*	16	30	20	22	12
O=C(Nc1ccc2[nH]c(=S)sc2c1)c1ccccc1	34	32	52*	-14	5	42	66*	67*	88*	83*	74*
COc1ccc(S(=O)(=O)NCC(c2ccc3c(c2)OCO3)N2CCN(c3ccccc3)CC2)cc1 (centres undefined)	-9	nt	-6	14	-1	2	nt	nt	nt	nt	nt
CNC(=O)c1c(NC(=O)C2=COCCO2)sc2c1CCC(C)C2 (centres undefined)	10	nt	-2	-296	-1	5	nt	nt	nt	nt	nt
O=[N+]([O-])c1ccc(O)c(/C=N/Nc2ccccc2Cl)c1	50*	23	50*	29	5	36	6	12	23	20	18
O=C(Nc1cccnc1)c1ccc(-c2ccccc2)cc1	33	41	82*	18	35	66*	51*	70*	96*	75*	37

Bioassay records (PubChem BioAssay)
